# Compounds with a hit are over-represented: about 1.6% of the library has one in this group of screens.
# HTR5A inv ctr: counter-screen for OPRM1-OPRD1 inverse agonists: human HTR5A inverse agonism. P47898. HTR5A cell line, luminescence. inhibition, % at 9.3 µM. hit rate 0.083% among 340,000. AID 504634; in the data active means inhibition mostly above about 23%, no sharp cut-off; inactive means mostly below about 18%
# NALP1 yeast inh: NALP1 inhibition; S. cerevisiae NALP1/ASC/caspase-1 growth, X-gal OD620, 72 h; inhibition, % at 10 µM; hit rate 0.61% among 280,000; in the data active means inhibition mostly above about 24%, no sharp cut-off; inactive means mostly below about 32%
# OPRM1-OPRD1 ag: OPRM1-OPRD1 heterodimerization agonism | hit rate 0.3% among 340,000 | AID 504326 | P35372+P41143 | activation, % at 9.3 µM | cells, luminescence
# Target sequence (P35372 whole entry, looked up): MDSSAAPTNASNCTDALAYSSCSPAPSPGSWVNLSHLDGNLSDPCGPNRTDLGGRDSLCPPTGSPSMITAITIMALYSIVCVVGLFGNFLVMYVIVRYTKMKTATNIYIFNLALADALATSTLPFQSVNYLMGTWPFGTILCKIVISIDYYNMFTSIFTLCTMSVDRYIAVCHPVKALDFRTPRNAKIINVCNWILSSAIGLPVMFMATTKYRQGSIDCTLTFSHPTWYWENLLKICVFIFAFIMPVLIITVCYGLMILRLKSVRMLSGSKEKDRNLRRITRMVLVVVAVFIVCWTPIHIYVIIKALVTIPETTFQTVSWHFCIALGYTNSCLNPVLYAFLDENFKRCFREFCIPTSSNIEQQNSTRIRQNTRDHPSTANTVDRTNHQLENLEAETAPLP
# Target sequence (P41143 whole entry, looked up): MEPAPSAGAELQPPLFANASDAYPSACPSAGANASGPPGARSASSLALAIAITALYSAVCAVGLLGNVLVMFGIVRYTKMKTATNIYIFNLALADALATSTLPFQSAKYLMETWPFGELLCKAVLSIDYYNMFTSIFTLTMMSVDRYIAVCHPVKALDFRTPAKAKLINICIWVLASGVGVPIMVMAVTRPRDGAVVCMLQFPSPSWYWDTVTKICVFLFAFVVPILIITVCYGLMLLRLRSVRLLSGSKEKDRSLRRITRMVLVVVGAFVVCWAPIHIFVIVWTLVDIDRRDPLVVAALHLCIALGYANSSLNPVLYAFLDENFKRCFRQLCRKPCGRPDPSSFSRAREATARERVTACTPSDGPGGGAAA
# HTR5A ag: activates human HTR5A in OPRM1-OPRD1 agonist counter-screen. AID 504692. activation, % at 9.3 µM. P47898. HTR5A agonist assay, luminescence, cell-based. hit rate 0.61% among 340,000; in the data active means activation mostly above about 9.5%, no sharp cut-off; inactive means mostly below about 7.6%
# PolyA inh: inhibitors of polyadenylation in S. cerevisiae | S. cerevisiae SKY197-pL101 polyadenylation reporter, beta-gal luminescence; efflux-impaired pdr1/pdr3 knockout yeast; score 100 = 6 SD above DMSO | activity score, % at 12 µM | hit rate 0.02% among 300,000 | AID 1875;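 active means lowest replicate activity score at least 50, where 100 means six control SD above control mean; inconclusive means lowest score under 50 but half or more replicates reach 50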;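 further: yeast exposed to compound for 9 h at 30 °C; higher score means more reporter readthrough which indicates perturbed polyadenylation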
# OPRM1-OPRD1 inv: mu-delta opioid heterodimer inverse agonism | P35372+P41143 | cell-based MOR-DOR heterodimer luminescence | inhibition, % at 9.3 µM | hit rate 0.21% among 340,000 | AID 504357; in the data active means inhibition above about 22%, passing the limit was not always enough
# OPRM1-D1 ag cf: OPRM1-OPRD1 heterodimer agonism, confirmation; hit rate 45% among 830; activation, % at 9.3 µM; AID 504904; shares compounds with OPRM1-OPRD1 ag; cells, MOR-DOR heterodimerization, luminescence complementation
# HTR5A ag ctr2: activates human HTR5A in OPRM1-OPRD1 agonist counter-screen; shares compounds with OPRM1-OPRD1 ag; HTR5A agonist counterscreen, cell luminescence; activation, % at 9.3 µM; hit rate 8% among 830; AID 504905; in the data active means activation above about 17%
# A number is an active result; i = inactive; ? = inconclusive; nt = no result shown. Unless noted, no stated cut-off is given here; in the data, active means activation above about 18%; inactive means the rest.
SMILES,HTR5A inv ctr,NALP1 yeast inh,OPRM1-OPRD1 ag,HTR5A ag,PolyA inh,OPRM1-OPRD1 inv,OPRM1-D1 ag cf,HTR5A ag ctr2
N=c1c2ccccc2nc2n1CCCCCCCCCCC2,i,nt,i,i,i,i,nt,nt
Cc1ccccc1Nc1nc(-c2ccccc2)c(C(=O)Nc2cccnc2)s1,i,i,i,i,i,i,nt,nt
CS(=O)(=O)N(CC(=O)Nc1ccc(F)c(F)c1)c1cccc([N+](=O)[O-])c1,i,i,i,i,i,i,nt,nt
O=C(/C=C/c1cccs1)Nc1ccncc1,i,i,i,i,i,i,nt,nt
FC(F)(F)c1cccc(OCCN2CCN(Cc3ccccc3)CC2)c1,i,i,i,i,i,i,nt,nt
Cc1ccc(NC(=O)CN2CCN(C(=O)c3ccco3)CC2)cc1,i,i,i,i,i,i,nt,nt
COc1ccc(/C=N\NC(=O)COc2ccc(C(C)(C)C)cc2)cc1Cn1nc(C)cc1C,i,38,45,i,i,i,i,i
Cc1c(-c2ccccc2)cnc2c(C)cccc12,i,nt,i,i,i,i,nt,nt
COc1cccc(CNCCc2c[nH]c3ccccc23)c1OCc1ccccc1,i,i,18,i,i,i,27,i
OC(CNC1CCCc2ccccc21)COc1ccc2ccccc2c1 (stereo unspecified),i,i,42,i,i,i,31,i
CC1=NN(c2ccccc2)C(=O)/C1=C\C=C\c1ccccc1,nt,i,nt,nt,i,nt,nt,nt
COc1ccc(-c2nn(-c3ccccc3C)cc2CNC(C)c2cn(C)nc2C)cc1F (stereo unspecified),i,i,163,i,?,i,23,i
CCOC(=O)/C(C#N)=C/c1cc2cc(C)c(C)cc2nc1Cl,i,nt,i,i,i,i,nt,nt
O=S(=O)(c1ccc2c(c1)OCCO2)N1CCN(Cc2ccc3c(c2)OCO3)CC1,i,i,i,i,i,i,nt,nt
O=C(C=P(c1ccccc1)(c1ccccc1)c1ccccc1)c1ccccc1-c1ccccc1C(=O)C=P(c1ccccc1)(c1ccccc1)c1ccccc1,i,nt,55,i,nt,i,54,i
COc1ccc(-c2nn(-c3ccccc3C)cc2CNCCc2cnc[nH]2)cc1F,i,i,i,i,i,i,nt,nt
COc1ccc(/C=C2\SC(=S)N(CCC(=O)NCCc3ccc(O)cc3)C2=O)cc1,i,i,i,i,i,i,nt,nt
O=C(Cn1c(-c2ccccc2)c[n+]2ccsc12)c1ccc([N+](=O)[O-])cc1,i,i,81,i,i,i,i,40
CC(c1ccccc1)N1CCC(CNC(=S)Nc2cccc(Cl)c2)C1 (stereo unspecified),i,i,19,i,i,i,i,28
CCOC(=O)C1(CCOc2ccccc2)CCN(Cc2cnc(C)s2)CC1,i,i,72.0,i,i,i,80.0,i
C#CC(=O)N(c1ccc(OC)c(OC)c1)C(C(=O)NC1CCCC1)c1cccs1 (stereo unspecified),i,i,39,i,i,i,19,21
CCN(CC(=O)Nc1ccc(NC(C)=O)cc1)C(=O)CN1C(=O)NC(C)(c2ccc3ccccc3c2)C1=O (stereo unspecified),i,nt,i,i,nt,i,nt,nt
CCOC(=O)C1(CC2CC2)CCN(Cc2cnc(N(C)C)s2)CC1,i,i,34.8,i,i,i,i,i
C=C(C)COc1ccc(-c2n[nH]c(C)c2-c2ccc(OC)cc2)c(O)c1,i,i,30,i,i,i,i,i
CN(C)c1ccc(C(CNC(=O)Cc2cccc3ccccc23)N(C)C)cc1 (stereo unspecified),i,i,38.9,i,i,i,44.9,i
SMILES,HTR5A inv ctr,NALP1 yeast inh,OPRM1-OPRD1 ag,HTR5A ag,PolyA inh,OPRM1-OPRD1 inv,OPRM1-D1 ag cf,HTR5A ag ctr2
COc1ccc(C(CNC(=O)/C=C/c2c(Cl)nc3ccccn23)N(C)C)cc1 (stereo unspecified),i,i,62.9,i,i,i,66.0,i
CCn1cc(CNCc2cn(-c3ccccc3C)nc2-c2ccc(OC)c(F)c2)cn1,i,i,243,i,i,i,309,i
CN(C)C(CNC(=O)CCS(=O)(=O)c1ccccc1)c1ccccc1 (stereo unspecified),i,i,60,i,i,i,i,i
COc1ccc(C(C)(C)C)cc1NC(=O)c1cc(S(=O)(=O)N(C)C)ccc1N1CCCC1,i,i,i,i,i,i,nt,nt
Cc1ccc(C)c(CN2C(=O)c3ccccc3S(=O)c3ccc(C(=O)N4CCN(c5ccccn5)CC4)cc32)c1 (stereo unspecified),i,i,27,i,i,i,i,i
COc1cc(NC(=O)c2cccc(C)c2)ccc1NC(=O)c1cc2ccccc2o1,i,i,30,i,i,i,49,i
Cc1ccc(C)c(NC(=S)NC(NC(=O)Cc2cccc3ccccc23)C(Cl)(Cl)Cl)c1 (stereo unspecified),i,i,27,i,i,i,i,i
CN(C)CCCN(C(=O)c1ccc(Br)s1)c1nc2cc3c(cc2s1)OCCO3,i,nt,35,i,i,i,93,i
Cc1ccc(NC(=O)Cc2ccccc2)cc1S(=O)(=O)N1CCOCC1,i,nt,i,i,nt,i,nt,nt
Cc1nn(-c2ccccc2)c2c1C(c1ccncc1)C(C#N)=C(N)O2 (stereo unspecified),i,nt,i,i,i,i,nt,nt
CSc1ccccc1NC(=S)NCc1ccc(Cl)cc1,i,i,i,i,i,i,nt,nt
COc1ccccc1NC(=S)N1CCN(c2ccccc2F)CC1,i,i,i,i,i,i,nt,nt
COc1ccc(C(CNC(=O)Cc2ccc(-c3ccccc3)cc2)N(C)C)cc1 (stereo unspecified),i,i,320.2,i,i,i,i,i
OC(CN1CCN(C(c2ccccc2)c2ccccc2)CC1)c1ccccc1 (stereo unspecified),i,i,19,i,i,i,33,i
CN(C)C(CNC(=S)Nc1cccc(Cl)c1)c1ccccc1 (stereo unspecified),i,i,357,i,i,i,421,i
CCOC(=O)C1(CCOc2ccccc2)CCN(Cc2ccc(NC(C)=O)cc2)CC1,i,i,91.8,i,i,i,i,i
COCCNC(=O)Cn1c(=O)oc2cc(S(=O)(=O)N3CC(C)CC(C)C3)ccc21 (stereo unspecified),i,i,i,i,i,i,nt,nt
CCOC(=O)C1(CC2CC2)CCN(Cc2cn(C)c3ccccc23)CC1,i,i,18.1,i,i,i,i,i
CCCc1nc2c(=O)n(C)c(=O)nc-2n(C)n1,i,i,28,9.4,nt,i,337,i

# Screens (PubChem BioAssay)
